The term AC50 denotes the concentration at which the activity in the assay is half-maximal.

SMILES strings stand for the structures. Records with an inconclusive call do not appear. Activity calls are given as the source filed them.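 The calls were made as follows, unless noted: active = compounds killing one labelled cell type while sparing the other, by normalised counts and ratio limits, not self-fluorescent; inactive = the rest.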

The text below walks through data of PubChem BioAssay.

Assay [1] is described as follows: EMT-state selective cytotoxicity in co-culture – imaging, PC-3E GFP, TEM4-18 mCherry, primary screen (AID 1345086).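 As to all read-outs here: cells exposed to compound for 72 h before imaging.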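 As to red/green cell ratio (normalised): normalised mesenchymal count divided by normalised epithelial count so high means epithelial killing.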 As to conditions: PC-3E GFP / TEM4-18 mCherry co-culture, imaging cell counts, at 1 µM; for red/green cell ratio (normalised): actives lie on both sides, counts scaled to control wells, 1 = unselective.
Assay [2] is described as follows: viability loss in pontine glioma line – cell-based, SU-DIPG-XVII, MIPE5.0, CellTiter-Glo, qHTS, dose response (AID 1347060; cut-off not given, nearly all actives have AC50 up to about 26 µM;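 also: cells exposed to compound for 48 hours before viability readout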). To be noted: CellTiter-Glo ATP luminescence. Background: ATP-based viability assays read luminescence as a measure of living cells.
Assay [3] can be described thus: viability loss in pontine glioma line – cell-based, SU-DIPG-XIII, MIPE4.0, CellTiter-Glo, qHTS, dose response (AID 1347061; cut-off not given, nearly all actives have AC50 up to about 37 µM;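 also: cells exposed to compound for 48 hours before readout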). As to conditions: CellTiter-Glo ATP luminescence.
A short description of assay [4]: viability loss in pontine glioma line – cell-based, SU-DIPG-IV, MIPE4.0, CellTiter-Glo, qHTS, dose response (AID 1347063; cut-off not given, nearly all actives have AC50 up to about 30 µM;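 also: compound exposure lasted 48 hours before the viability readout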). To be noted: CellTiter-Glo ATP luminescence.
Assay [5] can be described thus: viability loss in pontine glioma line – cell-based, SU-DIPG-XIII, MIPE5.0, CellTiter-Glo, qHTS, dose response (AID 1347064; cut-off not given, nearly all actives have AC50 up to about 23 µM;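 also: cells exposed to compound for 48 hours before the viability read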). As to conditions: CellTiter-Glo ATP luminescence.
Assay [6] is described as follows: viability loss in pontine glioma line – cell-based, SU-DIPG-XXV, MIPE5.0, CellTiter-Glo, qHTS, dose response (AID 1347065; cut-off not given, nearly all actives have AC50 up to about 26 µM;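 also: cells exposed to compound for 48 hours before ATP readout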). To be noted: CellTiter-Glo ATP luminescence.
A short description of assay [7]: growth inhibition of DIPG cells – cell-based, MIPE4.0 library, CellTiter-Glo luminescence, qHTS (AID 1347066; cut-off not given, nearly all actives have AC50 up to about 30 µM;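 also: cells exposed to compound for 48 hours before readout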). As to conditions: SU-DIPG-VI viability, CellTiter-Glo ATP luminescence.
The nature of assay [8]: JHH-DIPG-1 glioma cell viability, MIPE5.0 library, CellTiter-Glo luminescence, qHTS (AID 1347067; cut-off not given, nearly all actives have AC50 up to about 26 µM;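 also: cells exposed to compound for 48 hours before readout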). To be noted: JHH-DIPG-1 glioma viability, CellTiter-Glo ATP luminescence.
The nature of assay [9]: growth inhibition of DIPG cells – cell-based, MIPE5.0 library, qHTS (AID 1347068; cut-off not given, nearly all actives have IC50 up to about 30 µM). To be noted: SU-DIPG-XXV viability. In general terms: Quantitative high-throughput screening tests each substance at several concentrations.
For assay [10], the target named is Mitogen-activated protein kinase 7 (Homo sapiens) (UniProt Q13164). Put plainly: Gal4-ERK5 driven luciferase induction – cell-based, HTS, primary screen (AID 1508626;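 active = luciferase signal above three times the same-plate solvent-only control wells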;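 also: luciferase driven by Gal4-ERK5 fusion binding five Gal4 sites before minimal TATA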). As to conditions: HeLa Gal4-ERK5 transactivation, 18 h, at 5 µM, stronger effect = higher value.
Mitogen-activated protein kinase 7 (Homo sapiens), sequence (Q13164 whole entry, looked up, the tested form may be a part): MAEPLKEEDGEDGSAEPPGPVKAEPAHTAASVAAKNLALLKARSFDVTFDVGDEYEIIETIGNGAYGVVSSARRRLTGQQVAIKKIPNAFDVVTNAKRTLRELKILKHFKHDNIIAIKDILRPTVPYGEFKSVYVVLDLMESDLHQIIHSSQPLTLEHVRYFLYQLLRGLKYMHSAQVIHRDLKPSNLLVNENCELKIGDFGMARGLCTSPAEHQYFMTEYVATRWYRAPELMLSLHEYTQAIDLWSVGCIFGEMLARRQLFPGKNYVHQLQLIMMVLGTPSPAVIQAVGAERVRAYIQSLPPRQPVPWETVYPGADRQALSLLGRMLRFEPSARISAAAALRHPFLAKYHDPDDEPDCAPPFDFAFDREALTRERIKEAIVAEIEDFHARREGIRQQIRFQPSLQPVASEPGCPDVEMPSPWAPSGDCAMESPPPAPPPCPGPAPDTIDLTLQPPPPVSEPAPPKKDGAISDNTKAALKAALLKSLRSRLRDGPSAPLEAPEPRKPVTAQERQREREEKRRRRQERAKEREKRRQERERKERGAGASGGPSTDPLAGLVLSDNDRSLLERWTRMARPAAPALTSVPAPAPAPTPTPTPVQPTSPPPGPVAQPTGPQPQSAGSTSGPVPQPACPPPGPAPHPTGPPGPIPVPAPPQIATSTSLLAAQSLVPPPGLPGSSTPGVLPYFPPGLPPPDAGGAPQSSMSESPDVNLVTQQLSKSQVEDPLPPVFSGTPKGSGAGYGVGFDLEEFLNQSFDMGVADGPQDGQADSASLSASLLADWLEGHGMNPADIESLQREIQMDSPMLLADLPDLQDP
The nature of assay [11]: viability loss with induced miR-34 in A549 – imaging, A549 dox-inducible miR-34, nuclei and caspase counts, primary screen (AID 1347080;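 active = compounds whose cell count with miR-34 switched on is under 0.7 times the count with it off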). As to conditions: A549 miR-34 inducible, Hoechst nuclei count, 48 h.
The mark [12] stands for this setting: measured here: epithelial PC-3E GFP cell survival.
Where [13] appears, read: measured here: mesenchymal TEM4-18 mCherry cell survival.
[14] abbreviates: stronger effect = lower value, cell number ratio, induced over uninduced.
[15] abbreviates: measured here: relative caspase fold change +Dox/-Dox.
Where [16] appears, read: measured here: total cells with miR-34 induction, stronger effect = lower value.
Where [17] appears, read: measured here: total cells without miR-34 induction.

On to `C[C@H]1COC2=C1C(=O)C(=O)c1c2ccc2c1CCCC2(C)C`, for which, in [1], the red/green cell ratio (normalised) was 0.82 (inactive). The normalised cell number in [1] (setting [12]) turned out to be 0.98; in assay [1] (setting [13]), 0.8. The AC50 in assay [2] is 20.9 µM (active); in assay [4], 13.2 µM (active); in [5] it was 18.6 µM (active); in assay [6] it was 20.9 µM (active); in assay [8] it was 20.9 µM (active). The molecule was classed as inactive in assay [3], in assay [7] and in assay [9]. In addition, the luciferase signal in [10] was 80 AU (inactive).

As to `CCC(CC)O[C@@H]1C=C(C(=O)OC)C[C@H](N)[C@H]1NC(C)=O`, in [1], the red/green cell ratio (normalised) was 0.99 (inactive). Moreover, the normalised cell number worked out at 1.01 in [1] (setting [12]) and 1 in assay [1] (setting [13]). The fold change was 0.882 (inactive) in [11] (setting [14]) and 1.08 in [11] (setting [15]). The cell count in [11] (setting [16]) was 8740; in assay [11] (setting [17]), 9910.

Take `Cc1cc2nc3c(=O)[nH]c(=O)nc-3n(C[C@@H](O)[C@@H](O)[C@@H](O)COP(=O)(O)O)c2cc1C`: the red/green cell ratio (normalised) in assay [1] is 1.01 (inactive). The normalised cell number in assay [1] (setting [12]) was determined as 1.03; in assay [1] (setting [13]) it was 1.04. Also, the figures for the fold change in [11] (setting [14]) and in [11] (setting [15]) were 0.895 (inactive) and 1.15, respectively. The cell count in assay [11] (setting [16]) came to 8530; in assay [11] (setting [17]), 9530.

With `O=C(O)CCCN1CCN([C@H](c2ccccc2)c2ccc(Cl)cc2)CC1`, the red/green cell ratio (normalised) in assay [1] is 0.97 (inactive). Besides, the normalised cell number in assay [1] (setting [12]) was 1.14; in [1] (setting [13]) it was 1.11. Moreover, the fold change in assay [11] (setting [14]) is 0.876 (inactive); in [11] (setting [15]), 0.778. The cell count in assay [11] (setting [16]) amounted to 8580; in assay [11] (setting [17]), 9800.

As to `C[C@]12CCC(=O)C=C1[C@@H]1C[C@@H]1C1C2CC[C@@]2(C)C1[C@@H]1C[C@@H]1[C@@]21CCC(=O)O1` (stereo not given in full), the red/green cell ratio (normalised) in assay [1] is 0.65 (inactive). In addition, the normalised cell number in assay [1] (setting [12]) is 1.4; in assay [1] (setting [13]) it was 0.91. The results for the fold change in assay [11] (setting [14]) and in [11] (setting [15]) were 1.02 (inactive) and 0.868, respectively. The cell count in assay [11] (setting [16]) is 7990; in assay [11] (setting [17]), 7840.

`CCCC[C@@H](CC)COC(=O)C(C#N)=C(c1ccccc1)c1ccccc1`: the red/green cell ratio (normalised) in [1] is 0.92 (inactive). Moreover, the normalised cell number in assay [1] (setting [12]) amounted to 1.19; in assay [1] (setting [13]), 1.09. The fold change was 0.897 (inactive) in assay [11] (setting [14]) and 0.819 in [11] (setting [15]). Moreover, the values for the cell count in [11] (setting [16]) and in assay [11] (setting [17]) were 8030 and 8950, respectively.

For the molecule `CC1/C=C/C=C/C=C/C=C/C=C/C=C/C=C/C(O[C@@H]2O[C@H](C)[C@H](O)[C@@H](O)[C@@H]2N)CC(O)C(C(=O)O)C(O)CC(=O)CC(O)CC(O)CC(O)CC(=O)CCCC(=O)CC(=O)OC1C(C)CC(C)C(O)CC(=O)c1ccc(N)cc1` (stereo not given in full), in assay [1], the red/green cell ratio (normalised) is 0.94 (inactive). Also, the normalised cell number in assay [1] (setting [12]) turned out to be 1.09; in assay [1] (setting [13]), 1.03. Besides, the results for the fold change in assay [11] (setting [14]) and in assay [11] (setting [15]) were 0.786 (inactive) and 1.31, respectively. Further, the figures for the cell count in [11] (setting [16]) and in assay [11] (setting [17]) were 5340 and 6790, respectively.

Turning to `COc1c(O)cc2c(c1O)[C@H]1O[C@H](CO)[C@@H](O)[C@H](O)[C@@H]1OC2=O`, the red/green cell ratio (normalised) in assay [1] is 0.9 (inactive). For the same molecule, the normalised cell number in assay [1] (setting [12]) is 1.23; in assay [1] (setting [13]), 1.11. Besides, the fold change in [11] (setting [14]) is 0.894 (inactive); in assay [11] (setting [15]), 0.886. Besides, the cell count in assay [11] (setting [16]) is 8900; in assay [11] (setting [17]), 9950.

Take `CO/N=C(/C(=O)NC1C(=O)N2C(C(=O)O)=C(CSc3nnnn3C)CSC12)c1csc(N)n1` (stereo not given): the red/green cell ratio (normalised) in assay [1] was 0.91 (inactive). Besides, the normalised cell number in assay [1] (setting [12]) is 1.17; in [1] (setting [13]) it was 1.06. Besides, the fold change in assay [11] (setting [14]) was 0.936 (inactive); in assay [11] (setting [15]), 0.695. For the same molecule, the cell count in assay [11] (setting [16]) is 9050; in [11] (setting [17]), 9680.

For `OC[C@@H](O)[C@H](O)[C@@H](O)[C@H](O)CO`, the red/green cell ratio (normalised) in assay [1] is 1.12 (inactive). For the same molecule, the normalised cell number in [1] (setting [12]) came to 0.97; in [1] (setting [13]) it was 1.08. Besides, the fold change in assay [11] (setting [14]) was 0.853 (inactive); in assay [11] (setting [15]), 0.862. For the same molecule, the cell count amounted to 7670 in [11] (setting [16]) and 9000 in [11] (setting [17]).
